Results reported in PubChem BioAssay (EPA / NIEHS).
Results filed as inconclusive are left out. Activity calls are given as the source filed them. The calls were made as follows, unless noted: active = hit-call score of the fitted dose curve at least 0.9, where 1 is the maximum; inconclusive = response in the unintended direction; inactive = score below 0.9.

Assays:
[1] = molecular target: human Peroxisome Proliferator-activated Receptor alpha (PPARa), PPARA (gene 5465) (UniProt Q07869); test: ATG_PPARa_TRANS: Attagene TRANS-FACTORIAL HepG2 Assay for human Peroxisome Proliferator-activated Receptor alpha (PPARa) (AID 2283001);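 as to AC50: potency for gain of reporter signal over DMSO so agonist or activator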
In short: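 HepG2 cells transiently transfected with multiplexed GAL4-UAS reporters driven by exogenous chimeric NR-Gal4 proteins; reporter mRNA measured after 24 h dosing. Read-out by RT-PCR, 6-FAM labelling, HpaI digestion and capillary electrophoresis; gain of signal versus DMSO.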

[2] = molecular target: human Retinoic Acid Receptor beta (RARb), RARB (gene 5915) (UniProt P10826); test: ATG_RARb_TRANS: Attagene TRANS-FACTORIAL HepG2 Assay for human Retinoic Acid Receptor beta (AID 2283004)
In short: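 Readout is reporter mRNA induction: RNA reverse-transcribed, PCR-amplified, FAM-labelled, HpaI-cut and resolved by capillary electrophoresis. Transiently transfected HepG2 cells carrying exogenous NR–Gal4 chimeras were dosed for 24 h; activity fitted upward relative to DMSO.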

[3] = molecular target: Peroxisome proliferator-activated receptor gamma (Homo sapiens) (UniProt P37231); test: ATG_PPARg_TRANS: Attagene TRANS-FACTORIAL HepG2 Assay for human Peroxisome Proliferator-activated Receptor-gamma (PPARg) (AID 2283007)
In short: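 Twenty-four hours after chemical dosing of transiently transfected HepG2 cells, isolated RNA was converted to cDNA, reporter sequences amplified and 6-FAM-labelled, then HpaI-digested and analysed by capillary electrophoresis. Signal increase against DMSO was fitted.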

[4] = molecular target: Nuclear receptor subfamily 1 group I member 2 (Homo sapiens) (UniProt O75469); test: ATG_PXR_TRANS: Attagene TRANS-FACTORIAL HepG2 Assay for human Pregnane X Receptor (PXR) (AID 2283008)
In short: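 Read-out is fluorescence of labelled reporter cDNA fragments separated by capillary electrophoresis after RT-PCR and HpaI digestion. Source: HepG2 cells carrying PXR-GAL4/UAS reporter constructs, treated 24 h; activity fitted upward relative to DMSO.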

[5] = molecular target: Retinoic acid receptor RXR-alpha (Homo sapiens) (UniProt P19793); test: ATG_RXRa_TRANS: Attagene TRANS-FACTORIAL HepG2 Assay for human Retinoid X Receptor alpha (RXRa) (AID 2283012)
In short: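 HepG2 cells transiently transfected with GAL4-UAS reporter units and chimeric RXRa-Gal4 protein, treated 24 h. Reporter mRNA measured by RT-PCR, fluorescent labelling, HpaI digestion and capillary electrophoresis. Induction fitted against DMSO.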

[6] = molecular target: human Retinoid X Receptor beta (RXRb), RXRB (gene 6257) (UniProt P28702); test: ATG_RXRb_TRANS: Attagene TRANS-FACTORIAL HepG2 Assay for human Retinoid X Receptor beta (RXRb) (AID 2283013)
In short: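 HepG2 cells were transiently transfected with multiplexed GAL4-UAS reporters and a chimeric RXRb-Gal4 construct, then exposed for 24 h. Reporter mRNA was quantified by RT-PCR, FAM labeling, HpaI digestion and capillary electrophoresis; gain of signal was scored against DMSO.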

[7] = molecular target: human Peroxisome Proliferator-activated Receptor delta (PPARd), PPARD (gene 5467) (UniProt Q03181); test: ATG_PPARd_TRANS: Attagene TRANS-FACTORIAL HepG2 Assay for human Peroxisome Proliferator-activated Receptor delta (PPARd) (AID 2283002)
In short: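 Fluorescence from capillary electrophoresis of labelled RT-PCR reporter fragments gives the signal; DMSO sets baseline. Cells: HepG2 transiently carrying GAL4-UAS reporter units plus chimeric nuclear receptor-Gal4 proteins, exposed to chemicals for 24 h.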

[8] = molecular target: human RAR-related Orphan Receptor beta (RORb), RORB (gene 6096) (UniProt Q92753); test: ATG_RORb_TRANS: Attagene TRANS-FACTORIAL HepG2 Assay for human RAR-related Orphan Receptor beta (RORb) (AID 2283010)
In short: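 HepG2 cells transiently transfected with GAL4-UAS reporter units expressing chimeric NR-Gal4 protein; reporter mRNA measured 24 h after dosing by RT-PCR, 6-FAM labelling and capillary electrophoresis. Gain-of-signal fitted relative to DMSO baseline.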

[9] = molecular target: human RAR-related Orphan Receptor gamma (RORg), RORC (gene 6097) (UniProt P51449); test: ATG_RORg_TRANS: Attagene TRANS-FACTORIAL HepG2 Assay for human RAR-related Orphan Receptor gamma (RORg) (AID 2283011)
In short: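 Transient MRTU transfection of HepG2 (TRANS format, exogenous NR-Gal4 chimera). 24 h dosing. Total RNA → oligo(dT) RT → PCR → 6-FAM labelling → HpaI cut → CE. Gain vs DMSO.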

[10] = molecular target: human Thyroid Receptor alpha (THRa1), THRA (gene 7067) (UniProt P10827); test: ATG_THRa1_TRANS: Attagene TRANS-FACTORIAL HepG2 Assay for human Thyroid Receptor alpha (THRa1) (AID 2283014)
In short: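 Transient HepG2 transfection, NR-Gal4 chimera driving GAL4-UAS reporters; 24 h compound exposure; total RNA, oligo(dT) RT, PCR, fluorescent primer extension, capillary electrophoresis. Upward direction vs DMSO control.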

[11] = read-out: Intercellular Adhesion Molecule 1 (ICAM1), ICAM1 (gene 3383); test: BSK_3C_ICAM1: BioMAP Diversity Plus: 3C Assay for Intercellular Adhesion Molecule 1 (ICAM1) Biomarker Activity (AID 2283003; active = hit-call score of the fitted dose curve at least 0.9, where 1 is the maximum; inactive = score below 0.9); conditions: primary human endothelial cells (HUVEC); actives raise or lower the signal
In short: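 HUVEC primary cells stimulated under 3C conditions; ICAM1 measured by ELISA 24 h after compound dosing. Curves fitted bidirectionally against the DMSO baseline. Overt cytotoxicity checked by SRB staining of parallel cultures.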

[12] = BSK_3C_Proliferation: Cell Proliferation Assessment in the BioMAP Diversity Plus: 3C Assay (AID 2283006; active = hit-call score of the fitted dose curve at least 0.9, where 1 is the maximum; inactive = score below 0.9); conditions: primary human endothelial cells (HUVEC)
In short: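 Subconfluent HUVEC (3C system) cultured with chemical; relative cell number read at 48 h by sulforhodamine B total-protein staining (0.1% SRB after 10% TCA fixation, 560 nm). Bidirectional fit relative to DMSO.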

[13] = read-out: E-selectin (Homo sapiens) (UniProt P16581); test: BSK_3C_Eselectin: BioMAP Diversity Plus: 3C Assay for Eselectin Biomarker Activity (AID 2283015; active = hit-call score of the fitted dose curve at least 0.9, where 1 is the maximum; inactive = score below 0.9;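 also: cell surface E-selectin protein quantified by ELISA 24 h after dosing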); conditions: primary human endothelial cells (HUVEC); actives raise or lower the signal
In short: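 HUVEC, 3C stimulation; compound exposure 24 h; E-selectin by ELISA; gain- or loss-of-signal fitted bidirectionally vs DMSO baseline.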

[14] = read-out: Interleukin-1 alpha (IL1a), IL1A (gene 3552); test: BSK_BE3C_IL1a: BioMAP Diversity Plus: BE3C Assay for Interleukin-1 alpha (IL1a) Biomarker Activity (AID 2283016; active = hit-call score of the fitted dose curve at least 0.9, where 1 is the maximum; inactive = score below 0.9); conditions: primary human bronchial epithelial cells; actives raise or lower the signal
In short: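 Human primary bronchial epithelial cells, 24 h chemical exposure; IL-1a quantified by ELISA, fitted bidirectionally against DMSO. Cytotoxicity assessed in parallel by SRB total-protein staining at the time of measurement.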

[15] = read-out: Monocyte Chemoattractant Protein-1 (MCP1), CCL2 (gene 6347); test: BSK_3C_MCP1: BioMAP Diversity Plus: 3C Assay for Monocyte Chemoattractant Protein-1 (MCP1) Biomarker Activity (AID 2283017; active = hit-call score of the fitted dose curve at least 0.9, where 1 is the maximum; inactive = score below 0.9); conditions: primary human endothelial cells (HUVEC); actives raise or lower the signal
In short: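 HUVEC, 3C system; 24 h chemical exposure; MCP-1 by ELISA; bidirectional curve fit vs DMSO baseline.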

[16] = read-out: Monocyte Chemoattractant Protein-1 (MCP1), CCL2 (gene 6347); test: BSK_4H_MCP1: BioMAP Diversity Plus: 4H Assay for Monocyte Chemoattractant Protein-1 (MCP1) Biomarker Activity (AID 2283018; active = hit-call score of the fitted dose curve at least 0.9, where 1 is the maximum; inactive = score below 0.9); conditions: primary human endothelial cells (HUVEC); actives raise or lower the signal
In short: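 Human umbilical vein endothelial cells (4H system) exposed to chemicals for 24 h in 96-well format. MCP-1 measured by ELISA; bidirectional fitting against DMSO, with SRB total-protein staining in parallel cultures for cytotoxicity.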

[17] = read-out: Human Leukocyte Antigen - DR isotype (HLADR), HLA-DRA (gene 3122); test: BSK_3C_HLADR: BioMAP Diversity Plus: 3C Assay for Human Leukocyte Antigen - DR isotype (HLADR) Biomarker Activity (AID 2283019; active = hit-call score of the fitted dose curve at least 0.9, where 1 is the maximum; inactive = score below 0.9;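 also: ELISA of cell-surface HLA-DR on HUVEC 24 h after dosing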); conditions: primary human endothelial cells (HUVEC); actives raise or lower the signal
In short: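 HUVEC, 3C stimulation, 24 h post-dose; HLA-DR by ELISA; bidirectional curve fit vs DMSO baseline; gain or loss of signal scored.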

[18] = read-out: Interleukin-8 (IL8), CXCL8 (gene 3576); test: BSK_3C_IL8: BioMAP Diversity Plus: 3C Assay for Interleukin-8 (IL8) Biomarker Activity (AID 2283020; active = hit-call score of the fitted dose curve at least 0.9, where 1 is the maximum; inactive = score below 0.9); conditions: primary human endothelial cells (HUVEC); actives raise or lower the signal
In short: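 Primary human umbilical vein endothelial cells were dosed for 24 h. IL-8 was quantified by ELISA and fitted bidirectionally against DMSO. Cytotoxicity was assessed in parallel cultures by SRB staining at 560 nm.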

[19] = molecular target: Retinoic acid receptor alpha (Homo sapiens) (UniProt P10276); test: ATG_RARa_TRANS: Attagene TRANS-FACTORIAL HepG2 Assay for human Retinoic Acid Receptor alpha (RARa) (AID 2283005)
In short: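 HepG2 transiently transfected with multiplex GAL4-UAS reporter units including a human RARa–GAL4 chimera; 24 h compound exposure. Reporter mRNA quantified by RT-PCR, 6-FAM labeling and capillary electrophoresis; gain of signal versus DMSO.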

[20] = molecular target: human Retinoic Acid Receptor gamma (RARg), RARG (gene 5916) (UniProt P13631); test: ATG_RARg_TRANS: Attagene TRANS-FACTORIAL HepG2 Assay for human Retinoic Acid Receptor gamma (RARg) (AID 2283009)
In short: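 HepG2 transiently transfected with GAL4-UAS reporter units and chimeric NR-Gal4 constructs; 24 h compound exposure. Reporter mRNA quantified by RT-PCR, FAM labeling, HpaI digestion and capillary electrophoresis; gain-of-signal versus DMSO.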

Measured: AC50

human Thyroid Receptor alpha (THRa1), THRA (gene 7067), sequence (P10827 whole entry, looked up, the tested form may be a part): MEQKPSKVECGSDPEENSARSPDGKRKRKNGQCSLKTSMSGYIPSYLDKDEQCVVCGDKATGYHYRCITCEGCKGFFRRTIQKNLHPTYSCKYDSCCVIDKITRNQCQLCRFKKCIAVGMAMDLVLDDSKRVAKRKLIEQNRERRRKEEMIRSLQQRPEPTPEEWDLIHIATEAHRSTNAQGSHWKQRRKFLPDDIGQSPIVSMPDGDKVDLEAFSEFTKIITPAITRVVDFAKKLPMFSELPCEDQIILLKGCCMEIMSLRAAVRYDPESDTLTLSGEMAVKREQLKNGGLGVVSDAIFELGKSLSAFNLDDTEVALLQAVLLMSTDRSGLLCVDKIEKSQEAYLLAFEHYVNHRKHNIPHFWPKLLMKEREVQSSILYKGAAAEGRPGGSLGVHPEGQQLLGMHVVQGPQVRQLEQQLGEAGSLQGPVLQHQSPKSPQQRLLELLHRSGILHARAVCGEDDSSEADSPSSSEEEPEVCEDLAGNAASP
human Peroxisome Proliferator-activated Receptor alpha (PPARa), PPARA (gene 5465), sequence (Q07869 whole entry, looked up, the tested form may be a part): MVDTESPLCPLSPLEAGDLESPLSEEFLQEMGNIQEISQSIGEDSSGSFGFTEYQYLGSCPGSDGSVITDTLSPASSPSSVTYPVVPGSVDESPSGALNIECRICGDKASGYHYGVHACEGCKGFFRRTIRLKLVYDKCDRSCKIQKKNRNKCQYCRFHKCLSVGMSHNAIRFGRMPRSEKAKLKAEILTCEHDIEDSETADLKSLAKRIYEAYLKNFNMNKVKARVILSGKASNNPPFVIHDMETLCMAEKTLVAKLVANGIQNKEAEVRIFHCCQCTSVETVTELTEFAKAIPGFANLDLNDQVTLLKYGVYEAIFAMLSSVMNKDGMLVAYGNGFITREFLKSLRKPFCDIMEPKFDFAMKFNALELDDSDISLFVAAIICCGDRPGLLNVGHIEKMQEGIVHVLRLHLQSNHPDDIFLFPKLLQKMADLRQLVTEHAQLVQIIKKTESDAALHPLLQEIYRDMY
Peroxisome proliferator-activated receptor gamma (Homo sapiens), sequence (P37231 whole entry, looked up): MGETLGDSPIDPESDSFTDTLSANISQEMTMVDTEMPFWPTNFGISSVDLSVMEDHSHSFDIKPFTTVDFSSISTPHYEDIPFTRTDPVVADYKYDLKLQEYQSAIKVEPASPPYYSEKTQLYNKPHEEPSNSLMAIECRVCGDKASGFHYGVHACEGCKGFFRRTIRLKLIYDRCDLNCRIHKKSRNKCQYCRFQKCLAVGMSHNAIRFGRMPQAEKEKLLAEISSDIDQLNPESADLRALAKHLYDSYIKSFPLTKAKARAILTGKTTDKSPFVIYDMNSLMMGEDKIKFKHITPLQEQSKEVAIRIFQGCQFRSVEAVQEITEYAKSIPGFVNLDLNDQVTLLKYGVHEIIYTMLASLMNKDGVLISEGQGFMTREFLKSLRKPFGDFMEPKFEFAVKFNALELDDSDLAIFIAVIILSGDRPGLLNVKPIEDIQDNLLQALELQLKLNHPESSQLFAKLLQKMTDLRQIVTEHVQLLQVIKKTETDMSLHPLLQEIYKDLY
Retinoic acid receptor RXR-alpha (Homo sapiens), sequence (P19793 whole entry, looked up, the tested form may be a part): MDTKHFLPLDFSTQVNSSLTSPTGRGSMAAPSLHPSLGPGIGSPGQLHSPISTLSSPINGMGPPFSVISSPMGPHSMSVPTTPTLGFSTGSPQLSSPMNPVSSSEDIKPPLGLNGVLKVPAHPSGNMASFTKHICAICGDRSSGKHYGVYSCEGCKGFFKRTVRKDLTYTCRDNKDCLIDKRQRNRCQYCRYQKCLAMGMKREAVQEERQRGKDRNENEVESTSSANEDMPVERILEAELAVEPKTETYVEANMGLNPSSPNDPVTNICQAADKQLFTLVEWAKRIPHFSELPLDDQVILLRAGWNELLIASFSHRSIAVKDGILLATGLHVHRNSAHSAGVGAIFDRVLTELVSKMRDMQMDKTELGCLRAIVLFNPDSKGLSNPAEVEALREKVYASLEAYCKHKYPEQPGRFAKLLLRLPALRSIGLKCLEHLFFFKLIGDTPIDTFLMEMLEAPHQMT
human RAR-related Orphan Receptor gamma (RORg), RORC (gene 6097), sequence (P51449 whole entry, looked up, the tested form may be a part): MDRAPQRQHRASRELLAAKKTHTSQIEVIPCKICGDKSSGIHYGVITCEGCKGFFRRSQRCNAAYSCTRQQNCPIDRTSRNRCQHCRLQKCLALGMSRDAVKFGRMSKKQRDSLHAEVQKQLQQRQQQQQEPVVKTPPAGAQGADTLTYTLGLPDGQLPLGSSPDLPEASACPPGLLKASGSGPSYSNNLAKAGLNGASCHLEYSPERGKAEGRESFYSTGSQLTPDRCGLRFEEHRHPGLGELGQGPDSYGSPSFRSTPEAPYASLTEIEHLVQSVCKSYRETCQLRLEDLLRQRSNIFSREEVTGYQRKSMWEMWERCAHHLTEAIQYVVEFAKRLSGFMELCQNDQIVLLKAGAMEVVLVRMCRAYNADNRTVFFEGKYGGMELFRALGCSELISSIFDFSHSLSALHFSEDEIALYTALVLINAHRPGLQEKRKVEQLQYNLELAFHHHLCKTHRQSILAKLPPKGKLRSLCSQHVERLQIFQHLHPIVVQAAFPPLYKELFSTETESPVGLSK
Nuclear receptor subfamily 1 group I member 2 (Homo sapiens), sequence (O75469 whole entry, looked up, the tested form may be a part): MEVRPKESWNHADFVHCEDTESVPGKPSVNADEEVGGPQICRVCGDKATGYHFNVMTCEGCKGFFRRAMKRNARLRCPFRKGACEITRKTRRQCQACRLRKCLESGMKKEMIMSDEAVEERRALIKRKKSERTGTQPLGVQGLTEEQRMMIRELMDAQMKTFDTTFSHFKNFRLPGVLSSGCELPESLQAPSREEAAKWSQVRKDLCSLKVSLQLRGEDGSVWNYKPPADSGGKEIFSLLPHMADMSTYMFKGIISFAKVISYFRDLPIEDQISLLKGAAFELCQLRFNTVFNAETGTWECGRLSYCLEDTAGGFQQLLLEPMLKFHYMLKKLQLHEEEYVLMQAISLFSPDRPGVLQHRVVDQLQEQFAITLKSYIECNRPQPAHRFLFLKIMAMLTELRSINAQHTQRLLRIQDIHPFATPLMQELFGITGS
E-selectin (Homo sapiens), sequence (P16581 whole entry, looked up): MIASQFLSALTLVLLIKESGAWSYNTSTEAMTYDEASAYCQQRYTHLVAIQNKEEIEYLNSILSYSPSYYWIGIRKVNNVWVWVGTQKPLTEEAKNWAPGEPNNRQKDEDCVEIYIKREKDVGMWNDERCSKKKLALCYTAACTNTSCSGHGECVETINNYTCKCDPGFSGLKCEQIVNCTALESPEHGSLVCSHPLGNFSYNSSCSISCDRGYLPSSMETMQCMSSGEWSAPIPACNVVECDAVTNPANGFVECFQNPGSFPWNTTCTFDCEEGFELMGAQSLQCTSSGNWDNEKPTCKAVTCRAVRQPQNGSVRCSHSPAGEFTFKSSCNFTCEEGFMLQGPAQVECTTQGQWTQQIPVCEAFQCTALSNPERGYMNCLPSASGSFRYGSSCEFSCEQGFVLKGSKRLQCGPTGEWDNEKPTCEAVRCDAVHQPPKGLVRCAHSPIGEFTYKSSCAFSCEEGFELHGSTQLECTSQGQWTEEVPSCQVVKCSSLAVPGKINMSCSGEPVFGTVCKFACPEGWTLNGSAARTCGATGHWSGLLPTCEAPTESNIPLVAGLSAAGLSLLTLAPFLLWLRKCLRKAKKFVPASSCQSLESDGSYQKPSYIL
human RAR-related Orphan Receptor beta (RORb), RORB (gene 6096), sequence (Q92753 whole entry, looked up, the tested form may be a part): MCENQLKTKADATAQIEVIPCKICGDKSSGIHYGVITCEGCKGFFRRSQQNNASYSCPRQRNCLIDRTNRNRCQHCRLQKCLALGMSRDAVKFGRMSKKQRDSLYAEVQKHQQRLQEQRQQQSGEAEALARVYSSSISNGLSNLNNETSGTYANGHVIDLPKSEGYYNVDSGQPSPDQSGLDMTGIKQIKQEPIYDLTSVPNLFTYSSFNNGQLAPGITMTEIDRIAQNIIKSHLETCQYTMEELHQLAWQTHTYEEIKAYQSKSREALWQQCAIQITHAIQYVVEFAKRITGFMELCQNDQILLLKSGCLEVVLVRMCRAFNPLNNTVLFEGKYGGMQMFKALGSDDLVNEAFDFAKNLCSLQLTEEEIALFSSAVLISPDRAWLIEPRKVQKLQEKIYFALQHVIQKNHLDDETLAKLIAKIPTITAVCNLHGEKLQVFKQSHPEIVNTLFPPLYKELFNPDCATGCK
human Retinoid X Receptor beta (RXRb), RXRB (gene 6257), sequence (P28702 whole entry, looked up, the tested form may be a part): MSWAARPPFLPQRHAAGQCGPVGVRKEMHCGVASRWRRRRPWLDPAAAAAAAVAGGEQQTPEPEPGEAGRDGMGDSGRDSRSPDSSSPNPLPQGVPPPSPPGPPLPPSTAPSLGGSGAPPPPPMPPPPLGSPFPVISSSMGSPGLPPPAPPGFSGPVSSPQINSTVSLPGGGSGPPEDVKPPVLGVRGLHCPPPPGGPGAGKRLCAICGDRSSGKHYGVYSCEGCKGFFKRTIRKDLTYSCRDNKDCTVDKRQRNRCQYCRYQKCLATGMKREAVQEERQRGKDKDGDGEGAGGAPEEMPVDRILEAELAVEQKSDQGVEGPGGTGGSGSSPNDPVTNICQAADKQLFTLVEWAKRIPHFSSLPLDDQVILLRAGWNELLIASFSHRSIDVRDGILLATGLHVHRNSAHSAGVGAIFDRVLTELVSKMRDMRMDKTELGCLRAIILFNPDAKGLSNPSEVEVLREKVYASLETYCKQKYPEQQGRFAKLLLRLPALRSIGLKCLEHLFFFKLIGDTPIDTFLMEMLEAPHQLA
human Peroxisome Proliferator-activated Receptor delta (PPARd), PPARD (gene 5467), sequence (Q03181 whole entry, looked up, the tested form may be a part): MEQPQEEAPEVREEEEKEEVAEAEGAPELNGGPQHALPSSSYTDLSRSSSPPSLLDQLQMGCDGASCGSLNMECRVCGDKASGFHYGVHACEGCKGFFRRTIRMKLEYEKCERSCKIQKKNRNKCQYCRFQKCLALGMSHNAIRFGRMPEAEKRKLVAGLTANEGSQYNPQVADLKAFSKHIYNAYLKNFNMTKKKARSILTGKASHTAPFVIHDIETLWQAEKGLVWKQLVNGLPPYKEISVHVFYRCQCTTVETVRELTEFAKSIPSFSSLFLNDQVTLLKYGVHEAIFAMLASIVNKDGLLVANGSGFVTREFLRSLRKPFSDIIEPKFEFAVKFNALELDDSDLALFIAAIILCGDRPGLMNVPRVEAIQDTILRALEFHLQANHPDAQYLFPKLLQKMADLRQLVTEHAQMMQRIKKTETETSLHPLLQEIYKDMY

CC(C)=CCCC(C)=CCCC(C)=CCO
inactive: [1] | [2]
active: [3] 39.9 µM | [4] 10.2 µM | [5] 100 µM | [6] 28.1 µM

Cc1ncc([N+](=O)[O-])n1C
inactive: [1] | [7] | [8]
active: [6] 100 µM

CC1=CCC(O)(C(C)C)CC1 (stereo not given)
inactive: [1] | [7] | [4] | [8] | [9] | [10]

OC[C@H]1O[C@H](O[C@]2(CCl)O[C@H](CCl)[C@@H](O)[C@@H]2O)[C@H](O)[C@@H](O)[C@H]1Cl
not listed: [2] | [3] | [6] | [7] | [8] | [9] | [19] | [20]
inactive: all other assays above

COCCCOc1ccnc(CS(=O)c2nc3ccccc3[nH]2)c1C (stereo not given)
inactive: [1] | [19] | [20] | [5] | [6]
active: [3] 31.3 µM | [4] 4.77 µM | [10] 100 µM

O=S(=O)(O)c1ccc(O)c2ncccc12
inactive: [1] | [7] | [4] | [9] | [5] | [6] | [10]

Clc1sc(Cl)c(Cl)c1Cl
inactive: [1] | [7] | [4] | [6]

C=C[C@@H](C)CCC=C(C)C
inactive: [1] | [7] | [4] | [8] | [9]

Clc1ccc(Cl)c(Cl)c1Cl
inactive: [1] | [7] | [4] | [9] | [5] | [10]
active: [6] 63.4 µM

CCCCCCCCC
inactive: [1] | [7] | [3] | [10]

O=C(OCc1ccccc1)C(=O)OCc1ccccc1
inactive: [1] | [7] | [3] | [6]

C=CC(=O)NCOCC(C)C
inactive: [1] | [3]

CC(C)C[C@H]1C(=O)N2CCC[C@H]2[C@]2(O)O[C@](NC(=O)[C@@H]3C=C4c5cccc6[nH]c(Br)c(c56)C[C@H]4N(C)C3)(C(C)C)C(=O)N12
active: [4] 0.505 µM
inactive: [1] | [2] | [3] | [20] | [9]

NCCCN1CCOCC1
inactive: [1] | [7] | [6] | [10]

CCCCCCCCC=O
inactive: [11] | [12] | [8] | [5] | [13] | [14] | [15] | [16] | [17] | [18]
active: [1] 100 µM

O=C(O)COCCN1CCN(C(c2ccccc2)c2ccc(Cl)cc2)CC1 (stereo not given)
inactive: [1] | [7] | [4] | [10]

CC(O)C(C)O (stereo not given)
inactive: [1] | [7] | [8] | [9] | [5] | [10]
